Experimental findings from PMC7862700, “An all-to-all approach to the identification of sequence-specific readers for epigenetic DNA modifications on cytosine” are described below.

What all share (experiment): DAPPL (digital affinity profiling via proximity ligation, sequencing); 10 mM Tris-HCl pH 7.5, 50 mM NaCl, 1 mM DTT, 4% glycerol, room temperature, 30 min; GST-TFs on glutathione beads, 16-mer random dsDNA library, 0.1% formaldehyde crosslink after washing; high values mean tight binding
Common to all, as to conditions: protein: recombinant; tags: N-terminal GST; dsDNA, one strand shown

For one assay, the target named is T1, FLI1 (Homo sapiens, UniProt Q01543 1-452).
T1 sequence: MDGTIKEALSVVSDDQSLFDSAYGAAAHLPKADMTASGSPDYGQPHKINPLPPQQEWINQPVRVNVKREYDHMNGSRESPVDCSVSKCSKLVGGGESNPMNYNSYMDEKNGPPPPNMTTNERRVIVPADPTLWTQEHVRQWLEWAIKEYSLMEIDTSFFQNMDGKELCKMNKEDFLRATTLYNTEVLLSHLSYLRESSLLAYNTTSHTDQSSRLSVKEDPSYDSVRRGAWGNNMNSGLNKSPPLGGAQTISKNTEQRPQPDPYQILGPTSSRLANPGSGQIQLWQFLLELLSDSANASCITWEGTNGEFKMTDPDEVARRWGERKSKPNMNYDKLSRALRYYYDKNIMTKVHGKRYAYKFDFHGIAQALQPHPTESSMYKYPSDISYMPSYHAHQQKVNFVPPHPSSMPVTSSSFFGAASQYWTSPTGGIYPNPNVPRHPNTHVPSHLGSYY
An outline of the steps:
(§1)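 Human transcription factors fused to GST were expressed in yeast, captured on glutathione beads, given DNA barcodes and pooled with a GST-only negative control. Pools were incubated with 200 nmole of a 16-mer random double-stranded DNA library in Tris/NaCl/DTT/glycerol buffer at room temperature for 30 min. They were then washed, crosslinked with 0.1% formaldehyde, proximity-ligated (BsaI/T4 ligase, 1 h, 37 °C), PCR-amplified and sequenced on an Illumina NextSeq500. Binding signal is each 6-mer's read frequency for a factor divided by its frequency for the GST control.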

In a further assay the target is T2, ELK1 (Homo sapiens, UniProt P19419 1-428).
T2 sequence: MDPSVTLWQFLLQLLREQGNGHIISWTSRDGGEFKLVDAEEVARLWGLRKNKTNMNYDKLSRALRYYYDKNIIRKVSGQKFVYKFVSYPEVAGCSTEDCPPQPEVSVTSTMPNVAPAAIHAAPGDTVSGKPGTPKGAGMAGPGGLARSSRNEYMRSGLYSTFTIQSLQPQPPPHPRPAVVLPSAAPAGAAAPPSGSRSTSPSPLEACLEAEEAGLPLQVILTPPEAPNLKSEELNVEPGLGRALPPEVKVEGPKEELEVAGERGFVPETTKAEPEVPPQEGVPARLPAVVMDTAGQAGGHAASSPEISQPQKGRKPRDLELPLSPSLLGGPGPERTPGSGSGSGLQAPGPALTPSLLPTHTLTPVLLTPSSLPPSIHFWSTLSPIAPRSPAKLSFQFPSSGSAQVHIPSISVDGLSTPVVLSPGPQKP
An outline of the steps:
as §1

Another assay deals with ELF1 (Homo sapiens, UniProt P32519 1-619). An outline of the steps:
as §1

For a further assay, the target named is T3, EHF (Homo sapiens, UniProt Q9NZC4 1-300).
T3 sequence: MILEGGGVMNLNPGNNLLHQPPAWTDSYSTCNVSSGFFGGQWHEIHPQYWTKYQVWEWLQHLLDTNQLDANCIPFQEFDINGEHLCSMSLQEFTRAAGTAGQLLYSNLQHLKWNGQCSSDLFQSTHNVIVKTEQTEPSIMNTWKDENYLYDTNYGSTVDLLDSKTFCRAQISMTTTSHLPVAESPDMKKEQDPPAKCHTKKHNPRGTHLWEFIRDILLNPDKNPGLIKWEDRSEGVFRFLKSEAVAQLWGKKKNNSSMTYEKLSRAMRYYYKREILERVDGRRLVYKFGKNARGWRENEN
An outline of the steps: as §1

The next assay has as its target T4, ELK4 (Homo sapiens, UniProt P28324-2 1-405).
T4 sequence: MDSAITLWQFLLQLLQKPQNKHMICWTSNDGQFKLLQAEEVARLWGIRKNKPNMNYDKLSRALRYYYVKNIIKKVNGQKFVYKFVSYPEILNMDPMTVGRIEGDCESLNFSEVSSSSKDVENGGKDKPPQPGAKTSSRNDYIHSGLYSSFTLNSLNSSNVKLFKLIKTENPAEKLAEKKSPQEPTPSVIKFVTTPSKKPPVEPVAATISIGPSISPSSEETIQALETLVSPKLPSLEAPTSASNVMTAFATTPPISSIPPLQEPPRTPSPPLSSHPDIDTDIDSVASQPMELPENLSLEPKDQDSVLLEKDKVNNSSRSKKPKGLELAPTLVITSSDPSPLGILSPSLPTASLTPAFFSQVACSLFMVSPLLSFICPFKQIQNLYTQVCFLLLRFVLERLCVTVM
In short, it runs like this:
as §1

In another assay the target is T5, ETV2 (Homo sapiens, UniProt O00321 1-342).
T5 sequence: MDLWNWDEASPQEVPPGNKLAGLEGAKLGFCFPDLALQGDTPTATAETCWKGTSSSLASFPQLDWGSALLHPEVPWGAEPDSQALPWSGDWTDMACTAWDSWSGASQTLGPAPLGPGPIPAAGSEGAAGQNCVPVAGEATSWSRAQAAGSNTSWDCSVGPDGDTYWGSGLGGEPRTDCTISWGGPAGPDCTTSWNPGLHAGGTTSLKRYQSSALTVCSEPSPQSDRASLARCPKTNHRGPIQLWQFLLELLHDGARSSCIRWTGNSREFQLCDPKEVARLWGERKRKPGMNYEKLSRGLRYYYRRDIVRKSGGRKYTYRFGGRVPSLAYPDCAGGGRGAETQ
An outline of the steps:
as §1

In another assay the target is T6, ELF3 (Homo sapiens, UniProt P78545 1-371).
T6 sequence: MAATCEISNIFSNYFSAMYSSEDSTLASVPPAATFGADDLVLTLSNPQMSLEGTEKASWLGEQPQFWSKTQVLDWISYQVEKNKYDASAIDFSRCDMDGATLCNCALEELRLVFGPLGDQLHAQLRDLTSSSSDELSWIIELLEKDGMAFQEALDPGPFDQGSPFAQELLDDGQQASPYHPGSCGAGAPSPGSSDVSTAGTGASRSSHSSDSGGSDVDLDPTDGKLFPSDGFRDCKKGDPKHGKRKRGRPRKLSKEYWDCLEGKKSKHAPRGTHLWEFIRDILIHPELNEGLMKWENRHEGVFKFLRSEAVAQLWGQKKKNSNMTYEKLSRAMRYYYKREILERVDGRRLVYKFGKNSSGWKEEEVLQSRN
In short, it runs like this: as §1

The next assay has as its target T7, ETV7 (Homo sapiens, UniProt Q9Y603 1-341).
T7 sequence: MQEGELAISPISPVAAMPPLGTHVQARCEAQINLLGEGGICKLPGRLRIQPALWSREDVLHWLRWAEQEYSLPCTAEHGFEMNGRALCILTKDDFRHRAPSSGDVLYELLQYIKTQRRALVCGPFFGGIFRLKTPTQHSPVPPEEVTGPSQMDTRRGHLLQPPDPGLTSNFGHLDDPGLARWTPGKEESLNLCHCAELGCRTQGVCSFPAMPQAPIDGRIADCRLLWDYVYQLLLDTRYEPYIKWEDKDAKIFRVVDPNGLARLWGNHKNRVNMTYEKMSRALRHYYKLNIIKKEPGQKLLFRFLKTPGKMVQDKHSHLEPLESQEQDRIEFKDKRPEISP
An outline of the steps: as §1

The next assay deals with SPIB (Homo sapiens, UniProt Q01892 1-262). An outline of the steps:
as §1

In another assay the target is T8, ELK3 (Homo sapiens, UniProt P41970 1-407).
T8 sequence: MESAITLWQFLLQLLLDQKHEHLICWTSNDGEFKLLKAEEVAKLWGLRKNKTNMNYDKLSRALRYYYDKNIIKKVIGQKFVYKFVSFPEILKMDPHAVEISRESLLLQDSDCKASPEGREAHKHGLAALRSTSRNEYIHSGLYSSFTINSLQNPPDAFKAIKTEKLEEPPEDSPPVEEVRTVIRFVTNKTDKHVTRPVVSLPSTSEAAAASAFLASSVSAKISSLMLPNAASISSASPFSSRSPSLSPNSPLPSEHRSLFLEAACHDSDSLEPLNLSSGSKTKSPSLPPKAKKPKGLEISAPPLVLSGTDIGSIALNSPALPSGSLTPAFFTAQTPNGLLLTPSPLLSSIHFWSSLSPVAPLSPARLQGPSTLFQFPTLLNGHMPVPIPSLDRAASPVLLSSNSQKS
An outline of the steps: as §1

Another assay has as its target ELF4 (Homo sapiens, UniProt Q99607 1-663). In short, it runs like this:
as §1

The next assay deals with T9, ERF (Homo sapiens, UniProt P50548 1-548).
T9 sequence: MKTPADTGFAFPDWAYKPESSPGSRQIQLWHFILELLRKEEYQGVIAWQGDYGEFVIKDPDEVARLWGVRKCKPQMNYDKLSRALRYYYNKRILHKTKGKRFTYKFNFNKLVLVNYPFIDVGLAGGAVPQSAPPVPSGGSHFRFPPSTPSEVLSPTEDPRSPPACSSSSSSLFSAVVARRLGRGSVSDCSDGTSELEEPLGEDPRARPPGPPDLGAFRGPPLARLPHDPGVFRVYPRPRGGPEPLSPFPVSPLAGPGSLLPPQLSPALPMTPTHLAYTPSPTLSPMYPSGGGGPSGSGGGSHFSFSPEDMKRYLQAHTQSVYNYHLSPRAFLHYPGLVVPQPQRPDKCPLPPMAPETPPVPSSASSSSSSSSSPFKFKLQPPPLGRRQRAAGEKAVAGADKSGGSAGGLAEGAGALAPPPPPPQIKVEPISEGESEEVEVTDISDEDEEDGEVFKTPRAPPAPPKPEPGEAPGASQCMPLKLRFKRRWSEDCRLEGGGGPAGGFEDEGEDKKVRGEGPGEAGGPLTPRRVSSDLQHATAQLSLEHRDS
In short, it runs like this:
as §1

For a further assay, the target named is T10, ETV3 (Homo sapiens, UniProt P41162-2 1-143).
T10 sequence: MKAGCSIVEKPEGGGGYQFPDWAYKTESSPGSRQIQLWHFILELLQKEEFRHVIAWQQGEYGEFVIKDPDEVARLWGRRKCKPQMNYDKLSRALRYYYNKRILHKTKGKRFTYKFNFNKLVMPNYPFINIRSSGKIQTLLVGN
An outline of the steps:
as §1

Chain of ELF4 (Q99607 whole entry): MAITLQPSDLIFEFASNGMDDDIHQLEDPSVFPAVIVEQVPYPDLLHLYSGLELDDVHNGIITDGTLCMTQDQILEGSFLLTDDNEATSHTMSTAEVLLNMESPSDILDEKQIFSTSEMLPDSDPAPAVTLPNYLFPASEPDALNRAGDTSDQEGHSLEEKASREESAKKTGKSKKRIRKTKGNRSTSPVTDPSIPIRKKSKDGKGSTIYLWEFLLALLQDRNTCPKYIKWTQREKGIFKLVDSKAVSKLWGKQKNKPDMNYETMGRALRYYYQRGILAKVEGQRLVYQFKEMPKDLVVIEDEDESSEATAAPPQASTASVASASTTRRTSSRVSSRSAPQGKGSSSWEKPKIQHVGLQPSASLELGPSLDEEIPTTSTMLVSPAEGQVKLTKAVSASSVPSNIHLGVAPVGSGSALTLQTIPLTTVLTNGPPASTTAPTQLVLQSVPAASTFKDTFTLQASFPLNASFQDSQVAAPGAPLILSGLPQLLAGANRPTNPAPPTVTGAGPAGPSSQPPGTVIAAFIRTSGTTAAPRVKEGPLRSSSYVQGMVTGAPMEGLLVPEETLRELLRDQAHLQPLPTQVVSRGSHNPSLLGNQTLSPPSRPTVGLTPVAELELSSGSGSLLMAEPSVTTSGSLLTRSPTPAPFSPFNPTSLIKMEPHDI
Chain of ELF1 (P32519 whole entry): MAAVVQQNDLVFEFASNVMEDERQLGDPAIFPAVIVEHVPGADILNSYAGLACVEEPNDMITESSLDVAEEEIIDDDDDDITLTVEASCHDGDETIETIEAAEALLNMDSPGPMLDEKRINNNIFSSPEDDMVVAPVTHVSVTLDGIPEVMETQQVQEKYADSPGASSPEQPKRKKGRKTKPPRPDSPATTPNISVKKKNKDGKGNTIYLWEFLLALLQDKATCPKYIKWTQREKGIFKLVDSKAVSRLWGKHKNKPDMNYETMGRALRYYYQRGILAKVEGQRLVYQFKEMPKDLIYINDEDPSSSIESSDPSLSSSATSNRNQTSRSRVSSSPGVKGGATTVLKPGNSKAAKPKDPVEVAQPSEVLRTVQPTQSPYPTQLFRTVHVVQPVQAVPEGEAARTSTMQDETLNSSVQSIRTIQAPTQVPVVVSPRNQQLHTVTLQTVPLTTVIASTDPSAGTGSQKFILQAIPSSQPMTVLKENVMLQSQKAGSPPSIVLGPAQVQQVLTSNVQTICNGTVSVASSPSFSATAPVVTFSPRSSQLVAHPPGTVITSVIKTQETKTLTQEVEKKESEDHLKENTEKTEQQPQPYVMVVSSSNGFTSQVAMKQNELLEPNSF
Chain of SPIB (Q01892 whole entry): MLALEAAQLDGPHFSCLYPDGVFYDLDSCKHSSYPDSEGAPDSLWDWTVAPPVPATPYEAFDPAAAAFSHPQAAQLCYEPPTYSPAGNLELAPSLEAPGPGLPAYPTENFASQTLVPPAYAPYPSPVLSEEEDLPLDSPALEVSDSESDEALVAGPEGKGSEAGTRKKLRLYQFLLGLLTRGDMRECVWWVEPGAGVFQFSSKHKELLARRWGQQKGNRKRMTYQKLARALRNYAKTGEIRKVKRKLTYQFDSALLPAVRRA

With GCCGTC, the binding signal with FLI1 is 1.04 fold enrichment (6-mer frequency, TF over GST control); with ELK1 it was 1.03 fold enrichment (6-mer frequency, TF over GST control); in the assay with ELF1, 1.02 fold enrichment (6-mer frequency, TF over GST control); in the assay with EHF it was 1.1 fold enrichment (6-mer frequency, TF over GST control); in the assay with ELK4, 1.1 fold enrichment (6-mer frequency, TF over GST control); with ETV2 it was 1.03 fold enrichment (6-mer frequency, TF over GST control). Also, the binding signal with ELF3 was 1.17 fold enrichment (6-mer frequency, TF over GST control); with ETV7 it was 1.03 fold enrichment (6-mer frequency, TF over GST control).

Regarding AGTTTT, the binding signal was 1.05 fold enrichment (6-mer frequency, TF over GST control) with FLI1; 1.02 fold enrichment (6-mer frequency, TF over GST control) with EHF; 1.08 fold enrichment (6-mer frequency, TF over GST control) in the assay with SPIB; 1.14 fold enrichment (6-mer frequency, TF over GST control) with ELK3; 1.04 fold enrichment (6-mer frequency, TF over GST control) in the assay with ELF4; 1.01 fold enrichment (6-mer frequency, TF over GST control) in the assay with ELF3. Besides, the binding signal with ERF is 1.09 fold enrichment (6-mer frequency, TF over GST control); in the assay with ETV7, 1.02 fold enrichment (6-mer frequency, TF over GST control); with ETV3, 1.07 fold enrichment (6-mer frequency, TF over GST control).
